Assay outcomes from PubChem.
The list is not random: actives were taken first. Their share in the collection is about 9.5%.
ALDH1A1 inh: ALDH1A1 (human) enzyme inhibition; actives 7.3% (n = 220,000); Potency, µM (highest dose often 75.3 µM), for inactives: top-dose activity, negative = inhibition, actives largely listed as inhibitors; AID 1030; Purified ALDH1A1, NADH fluorescence, propionaldehyde substrate; active = well fitted inhibition curve with a large enough effect, not every such curve was filed as active; inconclusive = small, poorly fitted or top-dose-only effect, or another doubt; inactive = no such curve, though single readings can be large or run the other way;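 note: plate controls were no enzyme wells and a reference inhibitor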
Target sequence (P00352 whole entry, looked up): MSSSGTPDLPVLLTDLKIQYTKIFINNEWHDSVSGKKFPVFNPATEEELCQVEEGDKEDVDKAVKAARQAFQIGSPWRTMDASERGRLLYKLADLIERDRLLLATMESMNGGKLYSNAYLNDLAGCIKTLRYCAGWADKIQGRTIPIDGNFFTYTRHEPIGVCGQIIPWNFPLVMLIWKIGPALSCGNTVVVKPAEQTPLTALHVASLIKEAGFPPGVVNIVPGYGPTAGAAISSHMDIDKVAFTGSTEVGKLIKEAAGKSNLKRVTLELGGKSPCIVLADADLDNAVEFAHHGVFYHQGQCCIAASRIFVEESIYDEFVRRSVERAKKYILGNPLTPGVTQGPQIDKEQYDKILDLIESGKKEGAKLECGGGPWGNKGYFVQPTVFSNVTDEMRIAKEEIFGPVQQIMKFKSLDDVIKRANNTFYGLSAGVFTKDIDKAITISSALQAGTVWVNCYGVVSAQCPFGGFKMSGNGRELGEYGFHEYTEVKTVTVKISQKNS
Tau FP inhib: blocks human tau fibril formation measured by polarization. AID 1468. actives 0.39% (n = 280,000). K18 P301L tau heparin fibrillization, Alexa594 FP, 6 h. Potency, µM (doses to about 57.7 µM), inactives show top-dose activity, negative = inhibition, most hits filed as inhibitors; note: nearly all actives have a fitted effect of over 55% in size
Target sequence (P10636 561-689 P618L limits assumed): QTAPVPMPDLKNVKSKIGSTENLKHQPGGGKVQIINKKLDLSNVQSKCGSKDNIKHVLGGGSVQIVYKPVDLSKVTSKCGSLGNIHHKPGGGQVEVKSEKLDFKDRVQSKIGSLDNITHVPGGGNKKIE
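Compound effects on tau fibrillization are measured by Alexa 594 fluorescence polarization (ex 555, em 632 nm). K18 P301L tau is used at 15 uM with 0.24 uM labeled tracer, and 20 uM heparin induces aggregation over 6 hr at 37 C.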
Tau fluor counter: counter-screen for tau fibril formation inhibitors. Potency, µM (top dose mostly 57.7 µM), for the others: at the top dose activity change, negative = decrease. AID 1463. tau K18 P301L Alexa594 fluorescence, heparin fibrillization. actives 0.93% (n = 280,000); note: nearly all actives have a fitted effect of over 55% in size
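Human tau K18 P301L (15 uM unlabeled, 0.24 uM Alexa 594-labeled) in 100 mM sodium acetate pH 7 with 20 uM heparin, 6 hr at 37 C. ThT 30 uM added, 1 hr ambient; Alexa 594 FP and total fluorescence read at 555/632 nm.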
NPSR antagonist: blocks cAMP signaling of the human neuropeptide S receptor; Q6W5P4; CHO-NPSR cells, cAMP TR-FRET, antagonist mode; Potency, µM (highest dose often 38.3 µM), without a hit: at the top dose activity change, negative = inhibition, usual class: inhibitors; actives 1% (n = 220,000); AID 1461; note: nearly all actives have a fitted effect of over 50% in size
HPGD block: blocks human HPGD enzyme activity; AID 894; actives 4.3% (n = 150,000); P15428; purified HPGD, NADH fluorescence kinetic, PGE2 substrate; Potency, µM, for the others: top-dose activity change, negative = inhibition, most hits filed as inhibitors; active = well fitted inhibition curve with a large enough effect, not every such curve was filed as active; inconclusive = small, poorly fitted or top-dose-only effect, or another doubt; inactive = no such curve, though single readings can be large or run the other way
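20 nM HPGD preincubated 15 min at room temperature with compound in 50 mM Tris-HCl pH 8, 0.01% Tween 20. Started with 1 mM NAD+ and 30 uM prostaglandin E2; NADH fluorescence (360/450 nm) read 5 times over 30-s intervals, last minus first.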
Tau ThT inhib: blocks human tau fibril formation measured by thioflavin T | P10636 | recombinant tau K18 P301L (four-repeat tau fragment), heparin-induced fibrillization, ThT fluorescence | Potency, µM (titrated, usually from 57.4 µM), for inactives: at the highest dose activity, negative = inhibition, usual class: inhibitors | actives 2.1% (n = 270,000) | AID 1460; note: nearly all actives have a fitted effect of over 55% in size
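Aggregation was driven by heparin (20 uM final) acting on recombinant tau […] bearing P301L in 100 mM sodium acetate pH 7; fibrils were detected with Thioflavin T.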
Starred values were filed as active, the others as inactive; ? = inconclusive; . = not tested or not shown; ! = repeats disagree; [ ] = remark or other dose. Unless noted, calls come from the whole dose curve; as a rule, active = well fitted curve in the direction sought with a large enough effect; inconclusive = small, poorly fitted or top-dose-only effect, or another doubt; inactive = no such curve, though single readings can be large; an effect the other way counts as inactive or inconclusive. Unless noted, % is set by controls: 0 for no effect and ±100 for the full control effect; potency is the fitted concentration of half-maximal effect.

SMILES	ALDH1A1 inh	Tau FP inhib	Tau fluor counter	NPSR antagonist	HPGD block	Tau ThT inhib
CC(C)OC(=O)c1c(NC(=O)CCC(=O)O)sc2c1CCCCC2	-7%	-1%	5%	-27%	-4%	-6%
O=C(Nc1ccc(F)cc1)N1CCC(c2nc3c(nnn3Cc3cccc(Cl)c3)c(=O)[nH]2)CC1	12%	-12%	?	-12%[46.1 µM]	8.9µM*	-14%
CC(=NCC1CCNCC1)C1=C(O)CC(C)(C)CC1=O	-2%	-2%	-4%	7%[46.1 µM]	2%	?
Cc1ccc(CCNC(=O)C(C)n2nc(C)c3c(C)n(-c4ccc(C)cc4)nc3c2=O)cc1 (stereo unspecified)	.	1%	10%	.	.	10%
O=C(c1ccco1)N1N=C(C2CCCCC2)CC1(O)C(F)(F)F (stereo unspecified)	6.3µM*	4%[2.34 µM]	6%[2.34 µM]	-5%	.	-2%
CNC(=S)N/N=C/c1cn(Cc2ccc(F)cc2)c2ccccc12	28µM*	?	?	-14%	-15%	?
COc1cc(NC(=O)Cc2cccs2)c(C(=O)O)cc1OC	2%	7%	18%	2%	.	10%
CN1CCc2c(n(CC(O)CNCc3ccccc3)c3ccccc23)C1=O (stereo unspecified)	-4%	0%	2%	-24%	.	-1%
Nc1ccc(N2CCCCCC2)cc1	7.9µM*	14µM*	?	?	-11%	7.1µM*
O=S(=O)(Nc1ccc(-c2ccc(N3CCCC3)nn2)cc1)c1cccc(C(F)(F)F)c1	.	9%	-29%	.	.	-8%
COC(=O)c1c(NC(C)=O)sc(C)c1C	9%	-8%	-6%	32%	.	-3%
O=C1c2cccc(O)c2C(=O)c2c(O)cccc21	?	-6%	?	5%	35µM*!	?
Cc1ccc(S/C=C\C(=O)c2ccccc2)cc1	20µM*	?	-24%	13µM*	-21%	?
CC(C)[C@@H](CC(=O)N[C@@H]1CCCC[C@H]1C(=O)N[C@H](CC(=O)N[C@@H](CCC(=O)O)CC(=O)O)Cc1ccccc1)NC(=O)C[C@H](Cc1c[nH]c2ccccc12)NC(=O)[C@@H]1CCCC[C@H]1N	?	-1%	-9%	.	-1%	-6%
CCN1C(=O)C(Cc2nc3ccccc3c(=O)n2-c2ccc(OC)cc2)c2ccccc21 (stereo unspecified)	.	3%	-2%	.	.	-3%
COc1ccc(C(=O)N2N=C(c3cccc(OC)c3)CC2(O)C(F)(F)F)cc1 (stereo unspecified)	10%	-5%	-18%	-19%	-8%	-16%
CC(=O)c1ccc(NC(=O)CSc2cn(CC(=O)N3CCCCCC3)c3ccccc23)cc1	.	4%	?	.	.	?
COc1ccc(O[C@H]2C=C[C@@H](c3ccccc3)O[C@H]2CO/N=C2/[C@H]3O[C@@H]3[C@@H](O)[C@H]3[C@H]2CCn2c(=O)n(-c4ccccc4)c(=O)n23)cc1	?	-4%[11.6 µM]	-12%[11.6 µM]	.	.	-12%[11.5 µM]
Cc1ccc(/C=c2/sc3n(c2=O)CCCN=3)o1	3.5µM*	?	-13%	-8%[46.1 µM]	-27%	?
CC(C)(C)NC(=O)NC(=O)COC(=O)c1cc[n+]([O-])cc1	1%	1%	9%	9%	.	9%
Cc1ccc(C(=O)COC(=O)c2cnccn2)cc1	3%	7%	10%	2%[46.1 µM]	-9%	8%
COc1ccc(OC)c(C(C)NC=O)c1 (stereo unspecified)	10%	2%	2%	-7%[46.1 µM]	0%	2%
Cc1ccc(S(=O)(=O)N2CCN(C(=O)CSc3nc4ccccc4c(=O)[nH]3)CC2)cc1	3.2µM*	8%	3%	?	-15%	0%
O=C(O)c1cc(-n2nnnc2SCc2ccccc2F)ccc1Cl	10µM*	-1%	-2%	-5%	.	-4%
CCCC(C)NC(=O)CSc1nc2ccc(C)cc2[nH]1 (stereo unspecified)	12%	0%	-6%	-3%	.	-2%
SMILES	ALDH1A1 inh	Tau FP inhib	Tau fluor counter	NPSR antagonist	HPGD block	Tau ThT inhib
COc1ccc(NC(=O)c2cc(-c3ccco3)nc3ccccc23)cc1S(=O)(=O)N1CCOCC1	?	-5%	?	14%	.	?
COc1ccccc1NC(=O)Cc1csc(NC(=S)Nc2ccc(C)cc2)n1	?	?	13µM*[quencher]	-24%[46.1 µM]	-9%	-5%
CCc1ccc(/C=C2/C(=O)N(c3ccccc3)C(=S)N2CC(=O)OC)s1	8.9µM*	2%	-7%	-25%	-17%	-7%
CCOc1ccc(Nc2nc(NCCN3CCOCC3)nc(OC)n2)cc1	2%	1%	-16%	-11%[46.1 µM]	?	?
COc1cccc(N2C(=O)CC(N3CCN(CCN=CC4=C(O)CC(C)(C)CC4=O)CC3)C2=O)c1 (stereo unspecified)	?	2%	3%	19%	.	0%
COC(=O)c1cc(=O)n(Cc2ccco2)c(=Nc2ccc(F)c(Cl)c2)s1	3.5µM*	-2%	-16%	?	-10%	?
COC(=O)c1c(-c2cccs2)csc1NC(=O)c1cc(OC)c(OC)c(OC)c1	.	?	-20%	.	.	11µM*
COc1cc(OC)c2c(-c3cccc(-c4ccc(O)cc4)c3)cc(=O)oc2c1	5%	?	22µM*[quencher]	.	-13%	?
CC1CCN(C(=O)c2ccc(NS(=O)(=O)c3cccc4cccnc34)cc2)CC1	.	.	.	-30%	.	.
CCN(CC)c1ccc(/C=N/NC(=O)c2ccc([N+](=O)[O-])cc2)cc1	28µM*	-4%	-19%	15%	.	?
CCCN1CC=C2C(C#N)=C(N)C(C#N)(C#N)C(c3cccc(OC)c3OC)C2C1 (stereo unspecified)	?	?	-30%	-16%[46.1 µM]	?	?
COc1cc(/C=C2\SC(=Nc3ccccc3)N(Cc3ccco3)C2=O)ccc1OC(C)C(=O)O (stereo unspecified)	-4%	10%	-13%	?	-27%	-9%
Nc1c(C(=O)Nc2ccc(Br)cc2)sc2nc(-c3ccncc3)ccc12	.	3%	?	.	.	?
O=C(c1ccccc1)C(Nc1ccccn1)c1ccccc1 (stereo unspecified)	3%	-7%	-14%	-13%	.	-6%
N#C/C(=C\c1ccccn1)c1nc2ccccc2s1	?	?	14µM*[quencher]	-9%	.	8.9µM*
Cc1ccc([N+](=O)[O-])cc1S(=O)(=O)N(C)C	32µM*!	0%	-10%	-11%[46.1 µM]	5%	-5%
C=CCOC(=O)C1=C(C)Nc2nnnn2C1c1cc(OC)ccc1OC (stereo unspecified)	4.5µM*	1%	-14%	-14%[46.1 µM]	2%	-3%
CC(Oc1ccccc1)C(=O)OCc1cc(=O)n2nc(C(C)C)sc2n1 (stereo unspecified)	.	3%	-4%	.	.	-5%
O=C(O)COc1ccccc1/C=N/NC(=O)c1cccc(S(=O)(=O)N2CCOCC2)c1	-14%	13%	-2%	2%	.	0%
CCN(CC)S(=O)(=O)c1ccc(N2CCCC2)c(NS(=O)(=O)c2ccc(F)cc2)c1	0.63µM*	12%	-26%	-20%	-27%	-16%
COc1cc(/C=C2\SC(=O)N(Cc3ccc(Cl)cc3)C2=O)cc([N+](=O)[O-])c1O	2.5µM*	-3%	-30%	-20%	.	13µM*
CCC(C(=O)NC1CCCCC1)N(Cc1cccs1)C(=O)c1snc(C(N)=O)c1N (stereo unspecified)	?	-1%	0%	-16%	.	-1%
